About 85 (4%) of roughly 1,900 compounds were called active. Only a sample is shown. A number with no mark means an inactive call. Rule as the data show it: active = inhibition above about 40%; inactive = the rest.

Chain of 72 kDa type IV collagenase (Homo sapiens) (P08253 whole entry, looked up): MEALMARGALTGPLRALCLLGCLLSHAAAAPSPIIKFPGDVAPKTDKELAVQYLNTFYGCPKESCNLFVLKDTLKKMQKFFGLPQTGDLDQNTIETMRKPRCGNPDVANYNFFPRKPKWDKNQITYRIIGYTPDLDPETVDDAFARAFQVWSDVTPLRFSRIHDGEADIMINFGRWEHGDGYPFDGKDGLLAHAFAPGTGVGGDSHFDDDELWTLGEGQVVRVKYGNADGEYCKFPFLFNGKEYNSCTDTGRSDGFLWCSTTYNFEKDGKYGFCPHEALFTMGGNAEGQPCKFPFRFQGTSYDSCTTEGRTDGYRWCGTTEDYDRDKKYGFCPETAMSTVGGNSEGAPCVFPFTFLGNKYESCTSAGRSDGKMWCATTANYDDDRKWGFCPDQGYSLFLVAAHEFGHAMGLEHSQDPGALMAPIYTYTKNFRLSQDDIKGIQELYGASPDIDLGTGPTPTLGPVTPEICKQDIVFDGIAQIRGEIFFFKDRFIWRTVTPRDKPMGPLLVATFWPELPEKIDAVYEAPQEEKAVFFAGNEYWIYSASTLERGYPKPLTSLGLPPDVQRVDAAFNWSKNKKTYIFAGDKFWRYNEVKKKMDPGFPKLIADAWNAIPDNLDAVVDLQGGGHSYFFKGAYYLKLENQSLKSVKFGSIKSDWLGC

The assay concerns the target 72 kDa type IV collagenase (Homo sapiens) (UniProt P08253). The assay can be described thus: inhibitors of human MMP-2 protease – biochemical, fluorescence, single concentration, counter-screen for RPN11 inhibitor project, confirmation (AID 602330).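 Also: human MMP-2 activated beforehand with APMA.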 The settings on record: recombinant MMP-2, FRET peptide cleavage fluorescence; at 20 µM; hits give high values. A general note: Counterscreens check selectivity or assay interference.
As a reminder, the inhibition is the change of the read-out against control, counted positive when it falls. As to `COC(=O)c1ccc(OCC(=O)NC(C)(C)C)cc1`, the inhibition is 6.02%.
The figure for `CC(C)Cn1c(CCC(=O)O)ccc1-c1cccs1` is -47.9%; for `CCc1ccc(-c2cc(C(=O)NCc3ccco3)c3ccccc3n2)s1` it is -10.6%.
The figure for `N#Cc1ccc(C(=O)Nc2cccc3cccnc23)c(F)c1` is -11%; for `CC(=O)Nc1ccccc1Sc1ccc2c3c(cccc13)C(=O)N(c1ccc(C)cc1)C2=O` it is -23%.
The figure for `CC(=O)c1sc(N/N=C/c2ccc(C(C)C)cc2)nc1C` is 20.1%; for `Cc1oc2c(C)c3oc(=O)c(CC(=O)N[C@@H](CC(C)C)C(=O)N[C@@H](Cc4ccccc4)C(=O)O)c(C)c3cc2c1C` it is -12.8%.
Regarding `CCCCCCCCCCOC(=O)Cn1c(COc2cccc(OC)c2)[n+](C)c2ccccc21`, the inhibition was -10.1%.
`CN(C)c1ccc(-n2cccc2/C=C2/SC(=Nc3ccc(F)cc3)NC2=O)cc1`: the inhibition was 11.2%.
Then `CCCOc1ccc(Cn2c(O)cc(=O)[nH]c2=O)cc1`, with -16.6%; and `Cc1cccc(OCc2nnc(SCc3nc4cc(C(F)(F)F)ccc4c(=O)[nH]3)o2)c1`, with 18.2%; and `Cc1c(N=Nc2ccc(N(C)C)cc2)c(=O)n(-c2ccccc2)n1C`, with -25.6%.
The figure for `CCOc1ccc(-n2c(O)c(/C=N/Nc3nnc(C)c(=O)[nH]3)c3ccccc3c2=O)cc1` is -6.64%.
In the case of `CSC1=N/C(=C\C=C\c2cccs2)C(=O)S1`, the inhibition was 10%.
The figure for `CC(C)Oc1ccc(/C=C(\NC(=O)/C=C/c2ccco2)C(=O)NCCc2nc3ccccc3[nH]2)cc1` is -12%; for `Cc1ccc2cc(C#N)c(NCCNC(=S)NCCCN3CCOCC3)nc2c1` it is -15%; for `CCCS(=O)(=O)N1CCCC(C(=O)NCc2ccco2)C1` (stereo not given) it is -7.67%.
Then `CCC(C)Cn1c(O)cc2nn(-c3nc4ccccc4s3)c(=O)c-2c1C` (stereo not given), with -2.01%; and `CCc1ccc(NC(=O)CS(=O)CC(=O)NCCCc2ccccc2)cc1` (stereo not given), with -2.62%; and `COc1ccc(Cl)cc1NC(=O)CCS(=O)(=O)c1ccc(Br)cc1`, with -0.68%.
Regarding `CCOC(=O)N1CCC(NC(=O)C(NS(=O)(=O)c2ccc3c(c2)CCN3C(=O)CC)C(C)C)CC1` (stereo not given), the inhibition was -20.7%.
With `CCNCc1cc2cc(C)ccc2[nH]c1=O`, the inhibition is -21.9%.
Then `O=C(O)c1ccc(NN=CC2=C(N3CCOCC3)/C(=C/c3ccccc3)CC2)cc1`, with -0.54%; and `Cc1ccc(NC(=O)CN2CCc3ccccc3C2)cc1`, with -29.5%.
The figure for `CN=c1scc(-c2cc(OC)ccc2OC)n1/N=C/c1c(C)[nH]c2ccccc12` is 22.9%; for `Cc1cc(OCC(=O)Nc2nccs2)c2c(C)c(C)c(=O)oc2c1` it is 0.79%.
Then `Cc1nc2ccc(C(=O)N3CCSCC3)cc2s1`, with -42.3%.
As to `CCOc1cc(/C=C2\SC(N3CCCCC3)=NC2=O)ccc1O`, the inhibition was -18.1%.
The figure for `COc1ccc(CNC(=O)c2nnn(CC(=O)Nc3cc(C)cc(C)c3)c2N)cc1` is 5.49%; for `C/C(=N/Nc1nc(-c2ccccc2)c(CC(=O)O)s1)c1ccccc1` it is 4.1%; for `Oc1ccc(/C=N/Nc2nc(-c3ccccc3F)nc3ccccc23)c(O)c1` it is -56.3%.
The figure for `Cc1ccc(Nc2ccccc2N)cc1` is -13.4%.
Then `C=CCn1c(SCC(=O)NCc2ccccc2)nnc1-c1cc(Br)ccc1O`, with -13%; and `O=C(CCS(=O)(=O)c1cccc2nonc12)NCCc1ccccc1Cl`, with -10.6%; and `O=C(CSc1nc2ccccc2c(=O)[nH]1)Nc1nc(-c2ccc(Br)cc2)cs1`, with 51.9% (active).
As to `Cc1cc(/C=N/Nc2ccc([N+](=O)[O-])cn2)c(C)n1-c1cccc(C(=O)O)c1`, the inhibition is -54.4%.
Then `Cc1cc(/C=C2/SC(=O)N(CC(=O)N3CCCC3)C2=O)ccc1N1CCOCC1`, with -23%; and `N#Cc1c(-c2cccs2)nc(SCC(=O)c2ccc(Br)cc2)[nH]c1=O`, with 47% (active).
The figure for `COc1ccc(-n2c(SCC(=O)Nc3sc4c(c3C#N)CCCC4)nnc2-c2ccc(O)cc2)cc1` is -2.87%; for `CCOc1ccc(-n2c(O)c(/C=N/c3ccnn3Cc3ccncc3)c3ccccc3c2=O)cc1` it is 1.46%; for `C=CCn1c(=S)[nH]c2scc(-c3ccco3)c2c1=O` it is 40.5% (active).
For the molecule `Cc1ccc(N=Cc2c(O)cc(C)oc2=O)c(C)c1`, the inhibition was -22.6%.
Then `CN(C)CCOC1c2ccccc2-c2ccccc21`, with -31.6%; and `CCN1CCN(c2cc3nc(C)n(Cc4ccccc4)c(=O)c3cc2NC(=O)c2ccccc2F)CC1`, with -12.5%; and `Cc1nc2ccccc2nc(=O)c1NNc1ccc([N+](=O)[O-])cc1`, with -26.6%.
Then `Cc1ccc(Nc2nc(Cl)c(C=O)s2)cc1`, with -10.8%.
Then `C=CC[n+]1c(-c2ccc(C)cc2)csc1NNC(=O)Nc1ccccc1`, with 26%; and `O=C1NC(=O)C2C1C(c1ccc([N+](=O)[O-])cc1)=NN2Cc1ccccc1` (stereo not given), with -11.1%.
For `Cc1nc2ccccc2n1C(=O)N1CCOCC1`, the inhibition was -8.73%.
Then `COc1cccc(-c2nn(-c3ccccc3)cc2/C=C(\C#N)C(=O)NCCCn2ccnc2)c1`, with -13.9%.
In the case of `Cc1ccc(NC(=O)c2c(NC(=O)CCC(=O)O)sc3c2CCCCC3)cc1`, the inhibition was 20.7%.
Then `CC(C)(C)NC(=O)CSC(=Nc1ccccc1F)NC#N`, with -28.4%.
Then `Cc1c(NC(=O)CSc2cccc3cccnc23)c(=O)n(-c2ccccc2)n1C`, with -0.79%; and `CC1CCN(c2ccc3c(c2)S(=O)(=O)c2cc(C(=O)O)ccc2C3=O)CC1`, with -51.3%.
Then `COc1ccc(NC(=O)Cn2c(-c3ccc(OC)cc3)cn(-c3ccc(C)cc3)c2=O)cc1`, with -12.7%.
Turning to `O=C(CSc1cccc2cccnc12)N/N=C/c1cccnc1`, the inhibition was -15.4%.
The figure for `CC(=O)/C(=N\Nc1ccc(Cl)cc1Cl)Sc1cccc2cccnc12` is -27.9%; for `Cc1sc2nc(COC(=O)C(NC(=O)c3ccc(Cl)cc3Cl)C(C)C)[nH]c(=O)c2c1C` (stereo not given) it is -38.9%; for `Oc1c(CN2CCCC2)cc(COCc2ccccc2)c2cccnc12` it is 14.7%.
For the molecule `CCOc1cc(/C=C2\SC(N3CCCC(C)C3)=NC2=O)ccc1O` (stereo not given), the inhibition was -18.9%.
As to `COc1cc(/C=C2/SC(=S)N(Cc3ccccc3)C2=O)cc(OC)c1O`, the inhibition was -7.17%.
The figure for `CCN(CC)C(=O)CSc1nc2ccccc2n1CC(=O)N1CCN(c2ccccc2OC)CC1` is 8.93%.
The figure for `C=CC1=C(C(=O)O)N2C(=O)[C@@H](NC(=O)/C(=N/OCC(=O)O)c3csc(N)n3)[C@H]2SC1` is 35.4%.
Take `O=C(COc1cccc(F)c1)Oc1ccc(C(=O)c2ccccc2)cc1`: the inhibition is 8.62%.
The figure for `CCCCCCSc1ccc([C@@H]2[C@H]3C(=O)N(CC)C(=O)[C@H]3[C@]3(C(=O)OC)CCCCN23)cc1` is -13.2%.
In the case of `O=C(Nc1ccc(-c2nnc(-c3ccccc3)o2)cc1)c1ccc(Br)o1`, the inhibition is 35.4%.
Then `Cc1ccc(-c2nnc(-c3ccc(NC(=O)c4cccs4)cc3)o2)cc1`, with -49.7%; and `CC(C)CC1C(=O)N(Cc2cn(Cc3ccco3)nn2)CCS(=O)(=O)N1Cc1ccc(-c2ccc(Cl)c(Cl)c2)cc1` (stereo not given), with -38.5%; and `Nc1nonc1-n1nnc(C(=O)N/N=C/c2cc(Br)ccc2O)c1CSC1=NCCS1`, with -8.38%.
Then `COc1cccc(/C=C(/CC(=O)Nc2ccc(N3CCOCC3)cc2)c2nc3ccccc3s2)c1`, with 30.2%; and `CCN1CCCC1CNC(=O)c1cc2c(=O)n(C)c3ccccc3c2n1C` (stereo not given), with 5.3%; and `COc1cccc(NC(=O)C(C)Oc2ccccc2)c1` (stereo not given), with -39.6%.
The figure for `COc1ccc2[nH]c(=O)c(-c3noc(-c4ccc(F)cc4)n3)cc2c1` is -20.1%.
For `CS(=O)(=O)c1ccc2c(c1)SC1=NC(=O)/C(=C/c3ccco3)C(=N)N12`, the inhibition is 13%.
As for `O=C(OCc1cc2ccccc2[nH]c1=O)c1cccnc1`, the inhibition was -65.4%.
As to `NC(N)=N/N=C/c1ccc(OCc2ccc(Cl)cc2Cl)cc1`, the inhibition was 9.75%.
The figure for `COC1=C/C(=C/c2c(N)n3nc(CC(=O)N4CCOCC4)sc3nc2=O)C=CC1=O` is 12%.
The figure for `CCC/C=C(\CCC)C(NC(=O)Cc1ccccc1)c1ccc(C(=O)OC)cc1` (stereo not given) is -6.21%; for `COc1ccc(CC(=O)Nc2ccc(-c3nnc(-c4ccc(C)cc4)o3)cc2)cc1` it is -21.6%; for `CCOc1ccc(NC(=O)c2ccc(NC(=O)COC(=O)c3ccc(NC(=O)CC#N)cc3)cc2)cc1` it is 10.8%.

Values taken from PubChem BioAssay AID602330 (Sanford-Burnham Center for Chemical Genomics, 2012).
